# Measurements reported in PubChem BioAssay (NCI).
# Compounds without any hit were thinned out: in the full panel of roughly 83,000, 20% have a hit.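 Assay: single dose, 48 h. Readout: percent growth (0 = no net growth; negative = cell death). Active: <10.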 A number with no mark means an inactive call. The source made the active and inactive calls.
# Assays:
# Test in all cases: NCI-60 one-dose screen, 48 h (100 = growth as untreated, 0 = no growth, -100 = all killed)
# Settings in all cases: 10 µM unless noted
# [1] = system: NCI-H23 lung
# [2] = system: NCI-H226 lung
# [3] = system: NCI-H322M lung
# [4] = system: HOP-62 NSCLC
# [5] = system: NCI-H460 lung
# [6] = system: HOP-92 NSCLC
# [7] = system: A549/ATCC NSCLC
# [8] = system: 786-0 renal
# [9] = system: MALME-3M melanoma
# [10] = system: MDA-MB-231 breast
# [11] = system: RXF 393 renal
# [12] = system: SF-268 CNS
# [13] = system: SF-295 CNS
# [14] = system: SF-539 CNS
# [15] = system: UACC-257 melanoma
# [16] = system: M14 melanoma
# [17] = system: COLO 205 colon
# [18] = system: DU-145 prostate
# [19] = system: K-562 leukemia
# [20] = system: NCI-H522 lung
SMILES,growth [1],growth [2],growth [3],growth [4],growth [5],growth [6],growth [7],growth [8],growth [9],growth [10],growth [11],growth [12],growth [13],growth [14],growth [15],growth [16],growth [17],growth [18],growth [19],growth [20]
O=C(N/N=C/c1ccc([N+](=O)[O-])o1)c1ccc(O)cc1,41.5%,89.7%,65.6%,30.3%,18.8%,103%,36.9%,63.4%,-34.9% (active),57.9%,82.5%,12.6%,49.8%,8.11% (active),17.1%,4.75% (active),,,,
COc1ccc(-c2cc(-c3cc4ccccc4oc3=O)n(-c3ccccc3)n2)cc1,79.3%,75.7%,78.1%,55.4%,95.3%,67%,,-31.5% (active),69.5%,60.1%,,71.1%,94.7%,33.8%,,89%,66.3%,84%,81.8%,
C/C(=N\Nc1ccc([N+](=O)[O-])cn1)c1ccc(N)cc1,109%,109%,120%,109%,110%,,96.1%,99.7%,133%,88.9%,132%,94.4%,128%,93.7%,105%,106%,104%,116%,13.8%,85.8%
CC(C)CCC(=O)[C@@H](C)[C@H]1[C@@H](OC2OCC(O)C(O)C2NS(C)(=O)=O)C[C@H]2[C@@H]3CC=C4C[C@@H](O)CC[C@]4(C)[C@H]3CC[C@]12C (some centres not stated),56.8%,52.4%,68.5%,8.62% (active),12.1%,,33.4%,-32% (active),8.83% (active),43.8%,-65.1% (active),9.17% (active),-60.9% (active),-41.2% (active),-42.8% (active),-53.1% (active),-0.62% (active),49%,2.65% (active),20.7%
Cc1cccc(N=NC(=S)NNc2cccc(C)c2)c1,102%,101%,101%,101%,112%,,105%,111%,108%,93.5%,115%,135%,104%,108%,105%,108%,116%,122%,105%,95.4%
O=C1/C(=C/c2ccccc2)SC(=Nc2ccccc2)N1Nc1ccccc1,13.8%,-40.1% (active),26.9%,39.4%,-25.2% (active),,15.5%,-31.4% (active),-14.6% (active),12.1%,-58% (active),26.9%,16.2%,5.85% (active),10.5%,-59.3% (active),0.201% (active),22%,4.55% (active),-5.53% (active)
CC(C)(C)[Si](C)(C)OC1[C@@H](CNC(N)=O)O[C@@H](n2cnc3c(NC(=O)Nc4ccccc4)ncnc32)[C@H]1O[Si](C)(C)C(C)(C)C (some centres not stated),62.4%,75.9%,119%,78.1%,5.08% (active),,37.6%,58.8%,75.4%,77.9%,6.77% (active),48.3%,64.7%,68.1%,78.6%,54.3%,9.85% (active),72.6%,35.2%,63.8%
CC(C)CCSc1nc(Nc2ccccc2)c(C#N)c(-c2ccc(F)cc2)n1,74.4%,90.7%,49.8%,56.5%,6.55% (active),,25.3%,-9.8% (active),68.4%,46.2%,82%,79.1%,34.5%,52.7%,52.7%,70.1%,18.6%,82.3%,38.8%,61%
N=c1nc(N2CCCCC2)cc(N)n1O,115%,92.7%,126%,101%,113%,,103%,117%,145%,108%,108%,109%,103%,116%,99.8%,123%,106%,114%,116%,103%
CC(CN1CCN(CC(C)Nc2ccnc3cc(Cl)ccc23)CC1)Nc1ccnc2cc(Cl)ccc12 (configuration not stated),62.3%,26.6%,20.7%,-18.4% (active),-30.4% (active),,15.7%,-9.83% (active),-55.5% (active),-19% (active),-69.4% (active),16.7%,-48.2% (active),-82.4% (active),-61.4% (active),-88% (active),-85% (active),30%,-21.9% (active),-29.4% (active)
O=C1C=CN2C(=O)CC=CC2[C@@H]1O (some centres not stated),103%,113%,116%,112%,121%,,108%,110%,133%,122%,118%,111%,116%,104%,108%,104%,123%,118%,109%,113%
Cc1cc(O)ccc1Sc1ccccc1[N+](=O)[O-],86.2%,97.2%,110%,92.2%,96.4%,,84.9%,107%,79.6%,106%,106%,98.4%,90.1%,102%,88.1%,88.9%,108%,96%,101%,75.9%
COc1ccc2[nH]cc(C3(c4c[nH]c5ccc(OC)cc45)C(=O)Nc4ccc(Cl)cc43)c2c1,80.3%,108%,85.5%,85.2%,6.57% (active),,63.6%,74.1%,78.9%,82.4%,94.5%,40.8%,59.6%,74.8%,86.5%,73.8%,69.2%,66.9%,6.2% (active),65.7%
Cn1c(-c2ccccc2)cc(=O)n1-c1ccccc1,96%,102%,103%,108%,117%,,102%,107%,113%,100%,115%,112%,122%,101%,97.4%,110%,121%,120%,110%,107%
O=C1/C(=C/N2N=C(c3ccc(Cl)cc3)CC2c2ccccc2O)SC(=S)N1c1cccc(C(F)(F)F)c1 (configuration not stated),53.8%,63.3%,71.4%,69.1%,44.6%,,38.6%,66.4%,79.6%,44%,67.4%,48.1%,64.7%,76.1%,94.5%,48.2%,71.2%,63.4%,42.6%,30.3%
CC(C)c1ccc2c(c1)CCC1C2CCCC1(C)NCc1ccccc1 (configuration not stated),73%,103%,32.6%,91%,71.3%,,83.7%,64.7%,-32.3% (active),39.8%,51.7%,79.2%,96.7%,90%,-31.2% (active),-84.9% (active),-35.8% (active),75%,11.1%,9.67% (active)
CCCCCCCCCCCCC1CCC(=O)O1 (configuration not stated),101%,100%,74.6%,91.8%,107%,,87.4%,85.9%,98.2%,103%,123%,97.1%,105%,89.8%,107%,91.6%,97.9%,104%,97.1%,86.9%
